# From PubChem BioAssay (NCATS)
# Some of the results follow. Records with an inconclusive call do not appear. Active and inactive are the calls of the source. Calls follow the shape of the full dose curve.
# Test system: Chikungunya virus nsP2 protease
# Experiment: Confirmatory qHTS for inhibitors of NSP2Pro chikungunya virus (CHIKV) (AID 1964105); also: nearly all actives have a fitted effect of over 75% in size
# Conditions: CHIKV nsP2 protease enzymatic activity; series mostly up to 25.5 µM
# Source text: PI: Natalia J. Martinez Ph.D.
# National Center for Advancing Translational Sciences (NCATS),
# National Institute of Health (NIH), Rockville, Maryland
# Chikungunya virus (CHIKV) is a mosquito-borne RNA virus that has emerged as one of the most important global arboviral threats in the last decade. Although the first CHIKV vaccine has recently been FDA approved for use in healthy adults at increased risk, to date, there are no available antiviral drugs for CHIKV infection. CHIKV nsP2 protease plays a crucial role in the processing of the viral polypeptide precursor to release enzymes required for viral replication, thus making it a promising drug target for antiviral discovery. Here, we established a high-throughput pipeline to identify small molecule inhibitors of nsP2 proteolytic activity. The pipeline is composed of a suite of 1,536-well in vitro assays to support quantitative high-throughput (qHTS) screening campaigns. Specifically, we developed a fluorescence resonance energy transfer (FRET)-based assay using a fluorogenic peptide substrate encompassing an endogenous cleavage site and purified recombinant protease domain (nsP2pro). Using this assay, we interrogated ~37,000 small molecules, including those in drug repurposing libraries as well as chemically diverse and medicinal chemistry-friendly compounds. Hits were selected for follow-up validation against full-length nsP2 and an additional peptide. FRET-based 1,536-well assays for papain, hepatitis C virus NS3-4A, and human furin proteases were implemented to characterize compound selectivity. […] Novel compounds were identified to be potential nsP2 inhibitors and molecular docking analyses were performed to explain the binding mode of selected hits. In vitro antiviral activity was evaluated for a subset of compounds using a high-throughput CHIKV infection assay. To our knowledge, the pipeline presented here is unprecedented for CHIKV antiviral discovery research.
# PROTOCOL TABLE (as described by Inglese J, Shamu CE and Guy RK. 2007)
# SEQUENCE No. (e.g., 1, 2, 3, etc.); […] (e.g., Cells, Incubation, Reagent, etc.); VALUE; DESCRIPTION.
# 1; Control / Compound; 20 nL; Echo 655 acoustic dispenser, Greiner 1536-well solid bottom black plate.
# 2; Enzyme; 4 uL; BioRAPTR FRD liquid dispenser (Beckman Coulter).
# 3; Incubation; 15 min; room temperature.
# 4; Reagent; 4 uL; 2.5 uM Peptide 2 substrate.
# 5; Incubation; 1 hr; room temperature.
# 6; Detection; Fluorescence; WiewLux microplate reader (PerkinElmer), 525 nm excitation, 598/25 nm emission.
# NOTES (numbers refer to sequence numbers above).
# 1.Briefly, 20 nL DMSO, positive control ZnAc (20nM final concentration), and test compounds were transferred into a 1,536-well solid bottom black plate (789176-F, Greiner One) via Echo 655 acoustic dispenser (Beckman Coulter). For primary screens, compounds were tested at 7 concentrations, 1:3 dilution points ranging from 25 uM to 34 nM. Follow-up confirmatory screens were carried out at 11 concentrations, 1:3 dilution points from 25 uM to 0.42 nM.
# 2.Four uL nsP2pro enzyme mix (150 nM final concentration) in 10 mM Tris-HCl pH 8.0 with 0.01% Tween 20 assay buffer was dispensed into the plate using a BioRAPTR FRD liquid dispenser (Beckman Coulter).
# 3.The plate was incubated at room temperature (protected from light) for 15 min
# 4.Four microliter of peptide 2 substrate (2.5 uM final concentration) in assay buffer was added to the plate.
# 5.After 1 hour, plates were immediately read on a ViewLux high-throughput CCD imager (Exposure = 10 sec, Gain = High, Speed = Slow, Binning = 2X). The above assay was also incorporated in the NCATS HTS facility41, which allowed for robotic liquid and compound dispensing, microplate handling, and fluorescence reading.
# Inglese J, Shamu CE and Guy RK, Reporting data from high throughput screening of small molecule libraries, Nature Chemical Biology, 2007, 3(8): 438-441. doi.org/10.1038/nchembio0807-438.
# Potency is read from the fitted curve at half-maximal effect.
row,Structure (SMILES),Potency
1,CCOc1ccc(NC(=O)c2c(NC(=O)Cc3ccccc3)sc3c2CCCCC3)cc1,7.98 µM (active)
2,CCC(C)C(=O)OC1C(C)C2(O)C(C=C(CO)CC3(O)C(=O)C(C)=CC32)C2C(C)(C)C12OC(=O)C(C)C (stereo not drawn),inactive
3,Cn1nnnc1Sc1ncnc2n[nH]c(-c3cccc(S(C)(=O)=O)c3)c12,3.18 µM (active)
4,CCOc1ccc(NC(=O)c2c(NC(=O)Cc3ccccc3)sc3c2CCC(C)C3)cc1 (stereo not drawn),7.11 µM (active)
5,N#CSc1cc(SC#N)c(N)nc1N,0.318 µM (active)
6,CCOc1ccc(N(Cc2ccccc2)C(=O)c2nc(S(C)(=O)=O)ncc2Cl)cc1,3.18 µM (active)
7,C[C@@H]1C[C@@H](O)[C@@]23CO[C@]2(CO)C[C@@H](O)CC3[C@@]12CC(c1ccoc1)OC2=O (stereo partly drawn),inactive
8,CCc1ccccc1NC(=O)c1cnn(-c2ccc(F)cc2)c1C1CCNCC1,inactive
9,C=CC(=O)c1ccc2ccccc2c1,6.34 µM (active)
10,Oc1ccc(OC2CCCCO2)cc1 (stereo not drawn),inactive
11,COC([CH2][Hg])CNC(=O)c1ccccc1OCC(=O)O (stereo not drawn),2.25 µM (active)
12,C=Cc1c(C)c2cc3nc(cc4[nH]c(cc5nc(cc1[nH]2)C(C)=C5CCC(=O)O)c(CCC(=O)OC)c4C)[C@@]1(C)C3=CC=C(C(=O)OC)[C@H]1C(=O)OC,inactive
13,O=C(O)c1cccc(-n2[nH]c(-c3ccccc3)cc2=O)c1,inactive
